# Test results as given in PubChem BioAssay (NCATS).
# Results filed as inconclusive are left out. Values without a mark were called inactive. The call rests on the fitted dose curve; in most records, active means well fitted cell-killing curve with a large enough effect; inconclusive means small, poorly fitted or top-dose-only effect; inactive means no such curve, though single readings can be large or run the other way.
# Experiment: qHTS of pediatric cancer cell lines to identify multiple opportunities for drug repurposing: Primary screen for OHS-50 cells (AID 1347103); further: nearly all actives have a fitted effect of over 40% in size
# Settings: OHS-50 osteosarcoma viability, CellTiter-Glo luminescence, 48 h; series mostly up to 57.3 µM; activity change, negative = cytotoxic: at the top concentration
# Excerpt: Drug repurposing or repositioning has been offered as a strategy for drug development in oncology programs. This approach has special potential for childhood cancers and other rare or orphan diseases, where the expected return on new drug development has been a disincentive to pharmaceuticals.
# In this project we exploit the poly-pharmacology of drugs to discover new indications via phenotypic screening of a panel of 19 well-characterized cell lines derived from solid tumors seen in children and adolescents. The goal is to identify approved drugs with previously unrecognized anticancer properties that has the potential to reveal new mechanisms and biological processes involved in carcinogenesis or drug resistance. We employed a titration-based paradigm (quantitative high-throughput screening or qHTS), where all compounds were tested at multiple concentrations for their effect on cell viability. Concentration-response curves (CRCs) were derived directly from the primary screen, and both potency and efficacy values were used to identify compounds with robust bioactivity profiles. We screened the NIH Chemical Genomics Center (NCGC) Pharmaceutical Collection (NPC) and Mechanism Interrogation Plate (MIPE) small molecule collections of approved and investigational compounds against these cell lines; and measured metabolically active cells after 48 hours of compound treatment as a proxy for cell viability.
# Assay Submitter: Nathalia J. Martinez, National Center for Advancing Translational Sciences, National Institutes of Health, Rockville, MD, USA; email: natalia.martinez@nih.gov
# [1] Shen, M et al. Quantitative high-throughput phenotypic screening of pediatric cancer cell lines identifies multiple opportunities for drug repurposing. Oncotarget 2017 Dec 19;9(4):4758-4772. PMID 29435139.
# The cells were obtained from University of North Carolina (UNC), Pediatric Preclinical Testing Program (PPT), and Coriell Institute (CI).
# qHTS cell viability assay:
# Cells were assayed in growth media at a density of 500-1,000 cells/well. Five microliters of cells were dispensed into 1,536-well, white, solid-bottom, TC-treated plates (Greiner Bio One) using a multidrop dispenser and incubated at 37 degrees C, 5% CO2, under a humidified atmosphere for 5 hours. Twenty-three nanoliters of compounds and controls (neutral control DMSO or positive control bortezomib at final concentration of 2.3 µM) were subsequently transferred by Kalypsys pintool. For primary screens, the MIPE collection was tested at 11-point dilutions (final concentrations range from 0.78 nM to 46 µM) and the NPC collection at 8-point dilutions (final concentrations range from 0.59 nM to 46 µM). Compounds tested in follow-up screens were assayed at 11-point dilutions. Cells were incubated for 48 hours, followed by addition of 3 µL of CellTiter-Glo (Promega). After a 15 min incubation at room temperature, samples were analyzed for luminescence intensity using a ViewLux High-throughput CCD imager equipped with clear filters.
row,SMILES,"activity change, negative = cytotoxic"
1,CCS(=O)(=O)CCn1c([N+](=O)[O-])cnc1C,15.2%
2,CC(C)CCCC(C)CCCC(C)CCCCC(C)CCCC(C)CCCC(C)C (stereo not given),9.08%
3,Cc1cc(-n2nc3ccc(Cl)cc3n2)c(O)c(C(C)(C)C)c1,6.81%
4,NC(N)=NCCN1CCCCCCC1,7.69% [at 0.73 µM]
5,OCCN1C[C@H](O)[C@@H](O)[C@H](O)[C@H]1CO,13.4%
6,CCc1nnc(NS(=O)(=O)c2ccc(N)cc2)s1,8.61%
7,Cc1c(I)c(=O)n(-c2ccccc2)n1C,-16.5%
8,CCOc1ccc(C(=O)OCCN(CC)CC)cc1,-9%
9,Nc1ccc(S(=O)(=O)c2ccc(N)cc2)cc1,17.7%
10,C[C@@H]1CCC[C@H](C)N1,15.8%
11,CN1C(=O)CC(c2ccccc2)C1=O (stereo not given),-7.02%
12,NCc1ccc(S(N)(=O)=O)cc1,3.29%
13,Cc1cccc(C(=O)O)c1O,11%
14,O=C(CCBr)N1CCN(C(=O)CCBr)CC1,9.45%
15,CC(=O)N[C@H]1[C@H]([C@H](O)[C@H](O)CO)OC(C(=O)O)=C[C@@H]1N=C(N)N,3.98%
16,Cc1cccc(C)c1NC(=O)CC12CCCN1CCC2,-3.63%
17,NS(=O)(=O)c1cc2c(cc1C(F)(F)F)NCNS2(=O)=O,8.88%
18,O=C(O)c1ccc(OCCCOc2ccc(C(=O)O)cc2)cc1,1.8%
19,O=C(O)[C@@H]1[C@H]2C[C@H]3c4[nH]c5ccccc5c4CCN3C[C@@H]2CC[C@@H]1O,28.2%
20,COc1ccc(NS(=O)(=O)c2ccc(N)cc2)nn1,22.8%

row,SMILES,"activity change, negative = cytotoxic"
1,O=C1c2ccccc2S(=O)(=O)N1CCCCN1CCN(c2ncccn2)CC1,-7.74%
2,CC(C)c1cc2c(cc1S(=O)(=O)O)[C@@]1(C)CCC[C@@](C)(C(=O)O)[C@@H]1CC2,8.51%
3,Cc1c(NC(=O)c2cccnc2)c(=O)n(-c2ccccc2)n1C,-7.82%
4,O=C(O)CCCc1ccccc1,4.52%
5,O=C(OOC(=O)c1ccccc1)c1ccccc1,9.48%
6,CCCC(O)C(CC)CO (stereo not given),9.03%
7,COC(=O)c1cccnc1,10.5%
8,CCN(CC)CCOC(=O)C(c1ccccc1)c1ccccc1,-4.25%
9,C=CCN1C[C@H](C(=O)N(CCCN(C)C)C(=O)NCC)C[C@@H]2c3cccc4[nH]cc(c34)C[C@H]21,7.44%
10,CNCc1ccccc1,2.38%
11,CC(CSC(=O)c1ccccc1)C(=O)N1C[C@@H](Sc2ccccc2)C[C@H]1C(=O)O (stereo not given in full),6.7% [at 19.7 µM]
12,O=C(O)CNC(=O)c1ccccc1I,-5.13%
13,O=C(O)Cc1cn(-c2ccccc2)nc1-c1ccc(Cl)cc1,13.3%
14,O=c1[nH]c2cc(C(F)(F)F)c(N3CCOCC3)cc2n(CP(=O)(O)O)c1=O,-12.9%
15,CN(C(=O)c1c(O)c2ccccc2n(C)c1=O)c1ccccc1,12.6%
16,O=c1[nH]c(=O)c2ccccc2o1,7.79%
17,Cc1[nH]c(C)c(Cl)c(=O)c1Cl,5.76% [at 19.7 µM]
18,CC(C)NC[C@@H](O)COc1ccc(CC(N)=O)cc1,17.1%
19,C[N+]1(C)CCCC(OC(=O)C(O)(c2ccccc2)c2ccccc2)C1 (stereo not given),6.88%
20,O=C(O)CCC(=O)O,3.07%
